Experimental data published in ChEMBL document CHEMBL2218924, “A broad activity screen in support of a chemogenomic map for kinase signalling research and drug discovery” (Biochem J, 2013).

What follows are compounds tested against Dual specificity mitogen-activated protein kinase kinase 1 (Homo sapiens) (UniProt Q02750). Settings: at 1 µM.
Sequence of Dual specificity mitogen-activated protein kinase kinase 1 (Homo sapiens) (Q02750 whole entry): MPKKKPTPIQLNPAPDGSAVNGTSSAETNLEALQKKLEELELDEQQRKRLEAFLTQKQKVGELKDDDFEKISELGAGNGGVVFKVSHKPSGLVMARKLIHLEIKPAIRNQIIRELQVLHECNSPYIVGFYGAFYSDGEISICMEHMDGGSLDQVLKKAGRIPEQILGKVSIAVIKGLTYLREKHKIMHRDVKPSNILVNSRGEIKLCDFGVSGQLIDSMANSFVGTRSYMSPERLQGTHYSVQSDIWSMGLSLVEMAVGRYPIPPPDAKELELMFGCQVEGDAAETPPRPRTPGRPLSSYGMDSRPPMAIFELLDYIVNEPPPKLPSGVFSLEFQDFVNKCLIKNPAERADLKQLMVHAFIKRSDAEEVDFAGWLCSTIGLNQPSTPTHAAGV

Row | SMILES | residual activity
1 | C[S+]([O-])c1ccc(-c2nc(-c3ccc(F)cc3)c(-c3ccncc3)[nH]2)cc1 (configuration not stated) | 113%
2 | COc1ccc2c(c1)/C(=C/c1cnc[nH]1)C(=O)N2 | 62%
3 | O=C1Nc2ccc3ncsc3c2/C1=C/c1c[nH]cn1 | 15%
4 | CCn1cnc2c(Nc3cccc(Cl)c3)nc(N[C@@H]3CCCC[C@@H]3N)nc21 | 87%
5 | COc1ccc2c(c[n+](C)c3c4cc5c(cc4ccc23)OCO5)c1OC | 125%
6 | O=C1NC(=O)c2c1c1c3ccccc3n3c1c1c2c2ccccc2n1C1CCC3O1 | 40%
7 | COc1cc2ncnc(Nc3ccc(OCc4ccccc4)cc3)c2cc1OC | 115%
8 | O=c1[nH]c2ccccc2n1C1CCN(Cc2ccc(-c3nc4cc5[nH]cnc5cc4nc3-c3ccccc3)cc2)CC1 | 127%
9 | CC(C)(C)c1cc(C=C(C#N)C#N)cc(Br)c1O | 113%
10 | c1cc(-c2cnn3cc(-c4ccc(OCCN5CCCCC5)cc4)cnc23)ccn1 | 123%
11 | O=[N+]([O-])/C=C/c1ccc2c(c1)OCO2 | 127%

What follows are compounds tested against Dual specificity mitogen-activated protein kinase kinase 1 (Homo sapiens) (UniProt Q02750). Settings: at 10 µM.

Row | SMILES | residual activity
12 | C[S+]([O-])c1ccc(-c2nc(-c3ccc(F)cc3)c(-c3ccncc3)[nH]2)cc1 (configuration not stated) | 110%
13 | COc1ccc2c(c1)/C(=C/c1cnc[nH]1)C(=O)N2 | 11%
14 | O=C1Nc2ccc3ncsc3c2/C1=C/c1c[nH]cn1 | 1%
15 | CCn1cnc2c(Nc3cccc(Cl)c3)nc(N[C@@H]3CCCC[C@@H]3N)nc21 | 25%
16 | COc1ccc2c(c[n+](C)c3c4cc5c(cc4ccc23)OCO5)c1OC | 119%
17 | O=C1NC(=O)c2c1c1c3ccccc3n3c1c1c2c2ccccc2n1C1CCC3O1 | 51%
18 | COc1cc2ncnc(Nc3ccc(OCc4ccccc4)cc3)c2cc1OC | 84%
19 | O=c1[nH]c2ccccc2n1C1CCN(Cc2ccc(-c3nc4cc5[nH]cnc5cc4nc3-c3ccccc3)cc2)CC1 | 62%
20 | CC(C)(C)c1cc(C=C(C#N)C#N)cc(Br)c1O | 96%
21 | c1cc(-c2cnn3cc(-c4ccc(OCCN5CCCCC5)cc4)cnc23)ccn1 | 117%
22 | O=[N+]([O-])/C=C/c1ccc2c(c1)OCO2 | 120%

Each compound was assayed against Maternal embryonic leucine zipper kinase (Homo sapiens) (UniProt Q14680). Settings: at 1 µM.
Sequence of Maternal embryonic leucine zipper kinase (Homo sapiens) (Q14680 whole entry, looked up): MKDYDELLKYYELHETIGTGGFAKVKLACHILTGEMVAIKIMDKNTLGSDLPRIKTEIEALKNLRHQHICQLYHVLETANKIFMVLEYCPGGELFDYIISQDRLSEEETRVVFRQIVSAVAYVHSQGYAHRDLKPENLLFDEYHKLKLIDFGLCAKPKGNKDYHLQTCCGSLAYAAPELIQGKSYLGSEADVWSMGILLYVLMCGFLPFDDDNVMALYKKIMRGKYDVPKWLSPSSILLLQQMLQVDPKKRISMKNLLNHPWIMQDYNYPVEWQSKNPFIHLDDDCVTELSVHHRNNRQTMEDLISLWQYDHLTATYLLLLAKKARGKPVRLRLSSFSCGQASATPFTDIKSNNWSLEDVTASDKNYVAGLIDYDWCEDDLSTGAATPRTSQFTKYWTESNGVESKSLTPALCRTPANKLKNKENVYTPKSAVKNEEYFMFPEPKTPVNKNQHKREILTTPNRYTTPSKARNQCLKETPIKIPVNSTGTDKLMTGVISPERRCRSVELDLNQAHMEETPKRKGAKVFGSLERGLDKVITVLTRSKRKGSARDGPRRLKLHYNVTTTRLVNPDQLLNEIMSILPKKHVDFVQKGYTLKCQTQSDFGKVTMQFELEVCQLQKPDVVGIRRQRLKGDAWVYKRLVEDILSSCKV

Row | SMILES | residual activity
23 | C[S+]([O-])c1ccc(-c2nc(-c3ccc(F)cc3)c(-c3ccncc3)[nH]2)cc1 (configuration not stated) | 107%
24 | COC(=O)[C@@]1(O)C[C@H]2O[C@]1(C)n1c3ccccc3c3c4c(c5c6ccccc6n2c5c31)C(=O)NC4 | 1%
25 | COc1ccc2c(c1)/C(=C/c1cnc[nH]1)C(=O)N2 | 24%
26 | O=C1Nc2ccc3ncsc3c2/C1=C/c1c[nH]cn1 | 6%
27 | O=C1c2ccccc2-c2nc3nnnn3nc21 | 67%
28 | CCn1cnc2c(Nc3cccc(Cl)c3)nc(N[C@@H]3CCCC[C@@H]3N)nc21 | 59%
29 | COc1cc(OC)c(/C=C2\C(=O)Nc3ccccc32)c(OC)c1 | 104%
30 | COc1ccc2c(c[n+](C)c3c4cc5c(cc4ccc23)OCO5)c1OC | 84%
31 | CC(C)[C@H](CO)Nc1nc(Nc2cccc(Cl)c2)c2ncn(C(C)C)c2n1 | 66%
32 | O=C1NC(=O)c2c1c1c3ccccc3n3c1c1c2c2ccccc2n1C1CCC3O1 | 55%
33 | N/C(=N\[N+](=O)[O-])N/N=C\c1ccc(-c2cccc([N+](=O)[O-])c2)o1 | 92%
34 | COc1cc2ncnc(Nc3ccc(OCc4ccccc4)cc3)c2cc1OC | 79%
35 | O=c1[nH]c2ccccc2n1C1CCN(Cc2ccc(-c3nc4cc5[nH]cnc5cc4nc3-c3ccccc3)cc2)CC1 | 94%
36 | c1cc(-c2cnn3cc(-c4ccc(OCCN5CCCCC5)cc4)cnc23)ccn1 | 5%
37 | O=[N+]([O-])/C=C/c1ccc2c(c1)OCO2 | 78%
